Rows were chosen to be rich in hits. Some 2.8% of all compounds tested hit in one or more screens of this group.
hERG WT inh = inhibitors of human wildtype KCNH2 potassium channel | Q12809 | U2OS, BacMam KCNH2, thallium flux FluxOr; active compounds read low | activity change, % at 1.84 µM | hit rate 0.37% among 340,000 | AID 720551;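 active means maximum activity change below -70%; inconclusive means maximum activity change between -70% and -50%; inactive means maximum activity change above -50%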
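U2OS cells were transduced with wild-type KCNH2 virus (2.03 x 10^8 / mL) for 4 h at room temperature, then cultured overnight at 37 C. Thallium flux was read with FluxOr dye. Rate constants were normalized to DMSO controls.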
GLP-1R inv ag = acts as inverse agonist at human GLP-1 receptor. P43220. hit rate 1.6% among 410,000. Potency, µM (doses to about 38.3 µM), most hits filed as inhibitors. HEK293 GLP-1R CRE-luciferase, luminescence, 24 h; GLP-1R form is constitutively active. AID 624417; further: nearly all actives have a fitted effect of over 55% in size
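Assay principle: reduced luminescence from a cAMP-responsive reporter in HEK293 cells co-expressing a constitutively active GLP-1R. Conditions: 24 hr compound incubation, 37 deg C, 5% CO2.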
GLP1R ag = agonists of human GLP-1 receptor. HEK293 GLP-1R CRE-luciferase, luminescence, 4-6 h; cells express a hypersensitive GLP-1R form. Potency, µM (series often up to 45.6 µM), hits mostly activators. hit rate 0.007% among 380,000
KCNH2 3.1 inh = KCNH2 3.1 (human) potassium channel inhibition | activity change, % (tested at about 1.8 µM) | U2OS KCNH2 3.1, thallium flux FluxOr; active compounds read low | hit rate 0.95% among 340,000;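 active means maximum activity change below -70%; inconclusive means maximum activity change from -70% to -50%; inactive means maximum activity change above -50%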;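 further: thallium influx rate constant from kinetic fluorescence after stimulation buffer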
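Thallium flux read-out: FluxOr dye with Red40 quencher in HBSS/HEPES, 45 min at RT. Rate constants from kinetic reads were normalized to positive and negative DMSO controls. Cells: U2OS virally expressing the 3.1 isoform.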
GLS inh = blocks human kidney-isoform glutaminase activity. O94925. GLS enzymatic activity, qHTS titration. Potency, µM (top dose mostly 45.5 µM), actives largely listed as inhibitors. hit rate 0.21% among 410,000
Target sequence (O94925 whole entry, looked up, canonical isoform): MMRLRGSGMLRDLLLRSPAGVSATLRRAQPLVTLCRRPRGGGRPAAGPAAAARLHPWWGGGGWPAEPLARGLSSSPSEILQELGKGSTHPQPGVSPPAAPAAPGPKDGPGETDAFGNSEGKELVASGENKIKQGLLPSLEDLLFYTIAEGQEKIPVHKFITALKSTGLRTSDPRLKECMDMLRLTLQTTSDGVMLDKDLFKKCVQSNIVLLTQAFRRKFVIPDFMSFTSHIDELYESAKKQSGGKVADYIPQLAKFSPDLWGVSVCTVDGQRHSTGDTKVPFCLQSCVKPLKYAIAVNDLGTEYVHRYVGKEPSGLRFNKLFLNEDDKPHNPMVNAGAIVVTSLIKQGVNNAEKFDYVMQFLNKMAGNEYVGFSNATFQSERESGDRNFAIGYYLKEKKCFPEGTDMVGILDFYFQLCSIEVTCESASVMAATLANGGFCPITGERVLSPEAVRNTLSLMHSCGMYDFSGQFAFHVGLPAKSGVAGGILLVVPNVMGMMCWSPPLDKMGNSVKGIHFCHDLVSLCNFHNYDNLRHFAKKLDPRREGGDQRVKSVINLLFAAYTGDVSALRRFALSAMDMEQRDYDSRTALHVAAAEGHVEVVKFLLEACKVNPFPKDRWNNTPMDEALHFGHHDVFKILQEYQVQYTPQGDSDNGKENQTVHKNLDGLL
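Compounds were pin-transferred onto hKGA, after which L-glutamine (1 mM solution) and a detection mix of glutamate oxidase, HRP and Amplex Red were added. Initial and 30 min RT fluorescence reads were collected.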
GLP1R cytotox = cytotoxicity counter-screen for GLP-1 receptor inverse agonists; HEK293 cAMP-luciferase reporter cells, luminescence, 24 h; Potency, µM (top dose mostly 38.3 µM), most hits filed as inhibitors; hit rate 0.13% among 410,000;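 further: loss of luciferase light is scored as toxicity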
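Compound-treated cells are incubated 24 hr at 37 deg C under 5% CO2 after a 12 hour attachment period, then luciferase detection reagent is added and luminescence is measured following 12 min at room temperature; lowered signal indicates toxicity.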
Large screens that a line does not name were inactive. Unless noted, the call rests on the fitted dose curve; in most records, active means well fitted curve in the direction sought with a large enough effect; inconclusive means small, poorly fitted or top-dose-only effect, or another doubt; inactive means no such curve, though single readings can be large; an effect the other way counts as inactive or inconclusive.

COc1cc(OC)c(NC(=O)NCc2cccn2Cc2ccccc2)cc1Cl	GLP-1R inv ag inconclusive (no result: hERG WT inh, GLP1R ag, KCNH2 3.1 inh)
CCCC(=O)Nc1nnc(S(=O)(=O)N(CC)c2ccccc2)s1	none
Cc1ccccc1OCC(O)Cn1c(=N)n(Cc2ccccc2)c2ccccc21 (configuration not stated)	GLP-1R inv ag 8.9µM, KCNH2 3.1 inh inconclusive, GLP1R cytotox inconclusive
O=C(CSCc1nc2cccnc2n1C1CCCCC1)NCc1cccc(Br)c1	GLP-1R inv ag inconclusive (no result: hERG WT inh, GLP1R ag, KCNH2 3.1 inh)
CC(C)c1cccc(C(C)C)c1OC(=O)[C@H]1OC(C(C)(C)C)=C[C@@H]1c1ccccc1	none
C=CCNC(=S)N/N=C/c1ccc(C)c([N+](=O)[O-])c1	GLP-1R inv ag inconclusive, GLP1R cytotox 7.9µM
COC(c1ccccc1)c1nnc(CCC(=O)N(C)CCOc2ccccc2)o1 (configuration not stated)	GLP-1R inv ag inconclusive
c1coc(-c2ccc3nncn3c2)c1	GLS inh 6.31µM (no result: hERG WT inh, KCNH2 3.1 inh)
CCCCN(CC)CCCNC(=O)c1c(C)oc2ncnc(N3CCOCC3)c12	none (no result: hERG WT inh, GLP1R ag, KCNH2 3.1 inh)
C=CCN(C(=O)c1csnn1)C(C(=O)NCc1ccc(F)cc1)c1sccc1C (configuration not stated)	GLP-1R inv ag inconclusive
COc1ccccc1CNC(=O)CCCn1c(=O)c2ccccc2n(CC(=O)Nc2c(C)cc(C)cc2C)c1=O	none (no result: hERG WT inh, KCNH2 3.1 inh)
Cc1cc(C)cc(C(=O)N2CCN(Cc3ccc4c(c3)OCO4)CC2)c1	GLP-1R inv ag inconclusive
Cc1cc(NC(=O)c2ccccc2-c2ccccc2)ccc1Br	GLP-1R inv ag 10µM
COc1ccc(C(CNC(=O)/C=C/c2c(Cl)nc3ccccn23)N(C)C)cc1 (configuration not stated)	KCNH2 3.1 inh -87
CCNC(=S)N/N=C/c1cc(C)ccc1C	GLP-1R inv ag 4.5µM, GLP1R cytotox 5.6µM
CCN(C[C@H]1N[C@@](CC)(C(=O)OC)[C@H]2C(=O)N(C)C(=O)[C@@H]12)S(=O)(=O)c1ccc(OC)cc1	none
O=C(CCCc1ccccc1)Nc1ccnn1C1CCN(Cc2ccccc2)CC1	GLP-1R inv ag inconclusive
COc1cc(NC(=O)CN2C(=O)C(c3ccc(C)cc3)=NC23CCCCCC3)cc(OC)c1	none (no result: hERG WT inh, GLP1R ag, KCNH2 3.1 inh)
Cc1ccccc1C(=O)c1cccn1CC(=O)NCCN1CCN(c2cccc(C)c2C)CC1	hERG WT inh inconclusive, GLP-1R inv ag inconclusive, KCNH2 3.1 inh -78.7, GLP1R cytotox inconclusive
Cc1ccc(S(=O)(=O)N(C)c2ccc(OC(=O)COc3ccccc3)cc2)cc1	none
CCCCN1C(=O)C(O)(c2ccccc2)c2cc(Br)ccc21 (configuration not stated)	GLP-1R inv ag 12.6µM
CCCC1=Nc2cc(C(=O)NCc3ccc(OC)cc3)ccc2Sc2ccc(C)cc21	GLP-1R inv ag 4.5µM (no result: hERG WT inh, KCNH2 3.1 inh)
Cc1ccc2oc(=O)cc(CN3CCN(C/C=C/c4ccccc4)CC3)c2c1	KCNH2 3.1 inh -102.0
Cc1ccc(CNC(=O)[C@]2(C)CCC[C@@]3(C)C4CC[C@@]5(C)C[C@]4(CCC32)CC5=O)cc1 (some centres not stated)	GLP-1R inv ag inconclusive
Cc1ccc(CN2CCC(c3cc(-c4cccs4)n[nH]3)CC2)cc1	hERG WT inh -71.5, GLP-1R inv ag inconclusive, KCNH2 3.1 inh -113.2
COc1ccc(-c2noc(CNS(=O)(=O)c3ccc(Br)cc3)n2)cc1OC	none (no result: hERG WT inh, GLP1R ag, KCNH2 3.1 inh)
C=C(C)C(=O)OCC(=O)NCc1ccccc1	GLP-1R inv ag inconclusive, GLP1R cytotox 11µM
CC(=O)c1ccccc1OCC(O)CN1CCN(C(c2ccccc2)c2ccccc2)CC1 (configuration not stated)	hERG WT inh -74, GLP-1R inv ag inconclusive, KCNH2 3.1 inh -85
O=C(Nc1ccn(-c2ccccc2)n1)c1ccc(S(=O)(=O)N2CCCCCC2)cc1	GLP-1R inv ag inconclusive, KCNH2 3.1 inh -83.8
Cc1ccc2nc(-c3ccccc3F)c(Nc3ccc(Cl)cc3)n2c1	GLP-1R inv ag 11µM (no result: hERG WT inh, GLP1R ag, KCNH2 3.1 inh)
COc1ccccc1C(=O)N1CCc2ccccc21	KCNH2 3.1 inh -73.1
O=C(/C=C/c1ccccc1)CC(O)(c1ccccc1)C(F)(F)C(F)F (configuration not stated)	GLP-1R inv ag inconclusive
CC1(C)N=C(c2ccc(F)cc2)C(=O)N1CC(=O)Nc1ccccc1Cl	none (no result: hERG WT inh, GLP1R ag, KCNH2 3.1 inh)
CCN(CC)CCNC(=O)c1ccc(NC(=O)Nc2cccc3ccccc23)cc1	GLP-1R inv ag 10µM
O=C(CN1C(=O)NC2(CCOc3ccccc32)C1=O)NCCc1ccccc1 (configuration not stated)	none

Screening data: PubChem, National Center for Advancing Translational Sciences (NCATS)
